Data reported in PubChem BioAssay AID1159580 (chemical genetic matrix, 2015).
The whole screen tested about 5,500 compounds, of which about 2,000 (36%) were called active. Roughly 18% stayed inconclusive and do not appear here. Some of the results follow. Unmarked numbers belong to inactive results. Rule as the data show it: active = normalized growth mostly below about 0.91 (no sharp cut-off); inconclusive = no clear call, values can overlap the other calls; inactive = mostly above about 0.92.

Assay: chemical genetic growth profiling, strain panel (AID 1159580);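 also: tested at 20 µM; growth read once vehicle control cultures reached saturation at 30 °C; 1 = growth at the plate median or of vehicle wells; lower values mean less growth of the strain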
Details: S. cerevisiae deletion strains, growth OD
[1] = locus YAL013W, strain DEP1, active compounds read low
[2] = locus YDR150W, strain NUM1, active compounds read low
[3] = locus YGR078C, strain PAC10, active compounds read low
[4] = locus YJR075W, strain HOC1, active compounds read low
[5] = locus YNL153C, strain GIM3, active compounds read low
[6] = locus YPL241C, strain CIN2, active compounds read low

## N#Cc1csc([N+](=O)[O-])c1
[1]
  normalized growth: 0.944
Locus YBR229C, strain ROT2, active compounds read low
  normalized growth: 0.908 (active)
Locus YCL061C, strain MRC1, active compounds read low
  normalized growth: 0.937
Locus YDL101C, strain DUN1, active compounds read low
  normalized growth: 0.817 (active)
Locus YDL134C, strain PPH21, active compounds read low
  normalized growth: 0.892 (active)
[2]
  normalized growth: 0.885
Locus YEL061C, strain CIN8, active compounds read low
  normalized growth: 0.797 (active)
[3]
  normalized growth: 0.86 (active)
Locus YHR030C, strain SLT2, active compounds read low
  normalized growth: 0.363 (active)
Locus YHR087W, strain rtc3, active compounds read low
  normalized growth: 0.917
Locus YJR043C, strain POL32, active compounds read low
  normalized growth: 0.929
[4]
  normalized growth: 0.86 (active)
Locus YKL190W, strain CNB1, active compounds read low
  normalized growth: 0.923 (active)
Locus YLR039C, strain RIC1, active compounds read low
  normalized growth: 0.687 (active)
Locus YLR058C, strain SHM2 (second series), active compounds read low
  normalized growth: 0.951
Locus YLR085C, strain ARP6, active compounds read low
  normalized growth: 0.456 (active)
Locus YLR262C, strain YPT6, active compounds read low
  normalized growth: 0.795 (active)
Locus YML094W, strain GIM5, active compounds read low
  normalized growth: 0.809 (active)
Locus YMR219W, strain ESC1, active compounds read low
  normalized growth: 0.941 (active)
Locus YNL128W, strain TEP1, active compounds read low
  normalized growth: 0.942
[5]
  normalized growth: 0.901 (active)
Locus YNL298W, strain CLA4 (second series), active compounds read low
  normalized growth: 0.823 (active)
Locus YNL322C, strain KRE1, active compounds read low
  normalized growth: 1.01
Locus YNR030W, strain Alg12, active compounds read low
  normalized growth: 0.834 (active)
Locus YOL006C, strain TOP1, active compounds read low
  normalized growth: 0.369 (active)
Locus YPL055C, strain LGE1, active compounds read low
  normalized growth: 0.872
[6]
  normalized growth: 0.744 (active)
Locus YPR135W, strain CTF4, active compounds read low
  normalized growth: 0.46 (active)

## N#Cc1cc2nc(O)c(O)nc2cc1[N+](=O)[O-]
[1]
  normalized growth: 0.985
Locus YAL040C, strain CLN3, active compounds read low
  normalized growth: 0.989
Locus YCL061C, strain MRC1 (second series), active compounds read low
  normalized growth: 0.998
[2]
  normalized growth: 0.993
Locus YDR363W, strain ESC2, active compounds read low
  normalized growth: 1.01
Locus YER002W, strain NOP16, active compounds read low
  normalized growth: 1.01
[3]
  normalized growth: 0.979
Locus YGR229C, strain SMI1, active compounds read low
  normalized growth: 1.02
[4]
  normalized growth: 1
Locus YMR307W, strain GAS1, active compounds read low
  normalized growth: 0.991
[5]
  normalized growth: 0.984
Locus YNL175C, strain NOP13, active compounds read low
  normalized growth: 0.995
Locus YNL197C, strain WHI3, active compounds read low
  normalized growth: 0.997
Locus YNL224C, strain SQS1, active compounds read low
  normalized growth: 0.979
Locus YOR083W, strain WHI5 (second series), active compounds read low
  normalized growth: 0.994
[6]
  normalized growth: 1
